Test results: article PMC5700166

Experiments:
Experiment in all cases: protein-binding microarray (PBM); PBM: ~300 nM protein, 6 mM HEPES pH 7.8, 80 mM KCl, 0.5 mM EDTA, 0.5 mM EGTA, 6% glycerol, 35 ng/ul poly-dIdC, 1% milk, 1 h, room temperature; Ap Aiptasia and Nv Nematostella (sea anemones) / Co Capsaspora / Aq Amphimedon (sponge) / Dm Drosophila / Hu human; RHD is the Rel homology domain; high values mean tight binding
Settings in all cases: dsDNA, one strand shown
GST-Ap-NF-kB RHD = biological target: T1, GST-Ap-NF-kB RHD (Exaiptasia pallida (Aiptasia), UniProt A0A913YAJ5 2-422)
T1 sequence: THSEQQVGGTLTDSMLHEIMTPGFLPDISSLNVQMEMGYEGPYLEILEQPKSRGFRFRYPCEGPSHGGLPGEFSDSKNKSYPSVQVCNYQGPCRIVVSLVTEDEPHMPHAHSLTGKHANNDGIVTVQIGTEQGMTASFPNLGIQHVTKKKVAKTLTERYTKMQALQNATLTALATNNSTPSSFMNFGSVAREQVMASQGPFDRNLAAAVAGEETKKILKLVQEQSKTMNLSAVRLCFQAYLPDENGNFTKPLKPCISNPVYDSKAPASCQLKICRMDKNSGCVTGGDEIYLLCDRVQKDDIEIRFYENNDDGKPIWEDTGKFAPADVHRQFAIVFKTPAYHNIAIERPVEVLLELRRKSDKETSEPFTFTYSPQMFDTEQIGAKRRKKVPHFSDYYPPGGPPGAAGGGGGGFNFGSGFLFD

[1] = biological target: T2, GST-Nv-NF-kB (Cys allele) (Nematostella vectensis, UniProt E5G601 2-411)
T2 sequence: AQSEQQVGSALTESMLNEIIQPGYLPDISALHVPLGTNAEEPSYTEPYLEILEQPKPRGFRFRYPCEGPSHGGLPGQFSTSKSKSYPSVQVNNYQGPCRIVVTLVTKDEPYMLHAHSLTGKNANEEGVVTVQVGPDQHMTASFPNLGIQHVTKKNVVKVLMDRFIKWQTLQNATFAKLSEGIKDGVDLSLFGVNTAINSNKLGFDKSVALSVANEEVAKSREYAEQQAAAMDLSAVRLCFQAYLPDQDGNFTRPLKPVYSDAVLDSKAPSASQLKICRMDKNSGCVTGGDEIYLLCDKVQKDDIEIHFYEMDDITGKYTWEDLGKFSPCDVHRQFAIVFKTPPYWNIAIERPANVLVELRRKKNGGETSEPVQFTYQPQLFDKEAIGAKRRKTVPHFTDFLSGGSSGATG

GST-Co-NF-kB = biological target: T3, GST-Co-NF-kB (Capsaspora owczarzaki, UniProt F1ARL5 200-546)
T3 sequence: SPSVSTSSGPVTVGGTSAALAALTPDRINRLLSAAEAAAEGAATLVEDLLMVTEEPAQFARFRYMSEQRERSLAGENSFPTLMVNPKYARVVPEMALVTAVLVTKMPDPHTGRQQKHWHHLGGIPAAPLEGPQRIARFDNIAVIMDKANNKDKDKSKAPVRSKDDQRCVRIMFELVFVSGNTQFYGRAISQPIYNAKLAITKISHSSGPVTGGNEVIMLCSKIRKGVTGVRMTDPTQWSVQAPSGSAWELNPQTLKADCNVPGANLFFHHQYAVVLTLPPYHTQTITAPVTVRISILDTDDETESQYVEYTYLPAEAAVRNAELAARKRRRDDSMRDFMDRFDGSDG

GST-Dm-Relish = biological target: T4, GST-Dm-Relish (Drosophila melanogaster, UniProt Q94527 99-473)
T4 sequence: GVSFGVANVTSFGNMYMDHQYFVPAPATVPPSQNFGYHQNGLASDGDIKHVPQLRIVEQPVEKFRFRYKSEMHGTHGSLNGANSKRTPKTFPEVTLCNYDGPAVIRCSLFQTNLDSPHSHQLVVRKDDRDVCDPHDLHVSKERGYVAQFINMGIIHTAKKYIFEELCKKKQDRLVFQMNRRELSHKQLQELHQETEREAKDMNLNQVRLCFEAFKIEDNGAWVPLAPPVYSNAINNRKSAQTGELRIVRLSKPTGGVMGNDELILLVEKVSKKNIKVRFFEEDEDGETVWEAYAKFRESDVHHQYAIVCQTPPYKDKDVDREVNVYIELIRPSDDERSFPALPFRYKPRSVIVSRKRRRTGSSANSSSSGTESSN

GST-Aq-NF-kB = biological target: T5, GST-Aq-NF-kB (Amphimedon queenslandica, UniProt A9Y5G7 2-389)
T5 sequence: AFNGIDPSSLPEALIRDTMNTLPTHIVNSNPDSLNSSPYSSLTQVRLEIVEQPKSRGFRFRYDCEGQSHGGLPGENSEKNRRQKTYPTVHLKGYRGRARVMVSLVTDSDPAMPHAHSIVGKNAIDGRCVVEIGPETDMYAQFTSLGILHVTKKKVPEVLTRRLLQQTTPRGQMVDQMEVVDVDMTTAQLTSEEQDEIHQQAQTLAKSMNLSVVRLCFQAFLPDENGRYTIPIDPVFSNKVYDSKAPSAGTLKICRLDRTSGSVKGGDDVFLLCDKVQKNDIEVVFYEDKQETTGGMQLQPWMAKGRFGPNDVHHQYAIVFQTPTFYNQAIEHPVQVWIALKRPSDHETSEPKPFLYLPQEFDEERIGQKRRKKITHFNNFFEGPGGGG

GST-Hu-p50 = GST-Hu-p50 (Homo sapiens, UniProt P19838 7-356)
Chain of GST-Hu-p50 (P19838 7-356): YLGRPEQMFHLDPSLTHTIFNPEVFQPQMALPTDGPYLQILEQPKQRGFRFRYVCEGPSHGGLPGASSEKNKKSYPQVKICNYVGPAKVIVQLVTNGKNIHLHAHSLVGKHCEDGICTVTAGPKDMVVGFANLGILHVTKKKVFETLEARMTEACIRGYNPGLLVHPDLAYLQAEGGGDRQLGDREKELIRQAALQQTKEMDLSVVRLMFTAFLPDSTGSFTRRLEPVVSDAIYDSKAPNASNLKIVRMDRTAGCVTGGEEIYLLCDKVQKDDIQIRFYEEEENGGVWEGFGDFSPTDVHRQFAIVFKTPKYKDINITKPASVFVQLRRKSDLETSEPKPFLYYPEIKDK

“CCGATTAACATCAGGGGGGTTACTGATGTTAATCGGGTCTTGATTCGCTTGACGCTGCTG” showed a binding signal (GST-Ap-NF-kB RHD) of 7.07 z-score, a binding signal [1] of 4.42 z-score and a binding signal (GST-Co-NF-kB) of 4.24 z-score. It also gave a binding signal (GST-Dm-Relish) of 8 z-score, a binding signal (GST-Aq-NF-kB) of 5.46 z-score and a binding signal (GST-Hu-p50) of 5.29 z-score.

“CCGATTAACATCAGATAACCCCCTGATGTTAATCGGGTCTTGATTCGCTTGACGCTGCTG” showed a binding signal (GST-Ap-NF-kB RHD) of 7.2 z-score, a binding signal [1] of 5.72 z-score and a binding signal (GST-Co-NF-kB) of 2.43 z-score. For the same sequence, the binding signal (GST-Dm-Relish) was 6.66 z-score, the binding signal (GST-Aq-NF-kB) was 6.11 z-score and the binding signal (GST-Hu-p50) was 5.79 z-score.

“CCGATTAACATCACAGAAACCCCTGATGTTAATCGGGTCTTGATTCGCTTGACGCTGCTG” was tested, and the binding signal (GST-Ap-NF-kB RHD) was 5.66 z-score, the binding signal [1] was 4.62 z-score and the binding signal (GST-Co-NF-kB) was 1.21 z-score. The binding signal (GST-Dm-Relish) was 6.6 z-score, the binding signal (GST-Aq-NF-kB) was 4.61 z-score and the binding signal (GST-Hu-p50) was 5.39 z-score.

Work on “CCGATTAACATCACGGGGTTTTCTGATGTTAATCGGGTCTTGATTCGCTTGACGCTGCTG” yielded a binding signal (GST-Ap-NF-kB RHD) of 6.68 z-score, a binding signal [1] of 6.13 z-score and a binding signal (GST-Co-NF-kB) of 2.98 z-score. The binding signal (GST-Dm-Relish) was 8.05 z-score, the binding signal (GST-Aq-NF-kB) was 5.9 z-score and the binding signal (GST-Hu-p50) was 5.61 z-score.

“CCGATTAACATCAAAAAACCCCATGATGTTAATCGGGTCTTGATTCGCTTGACGCTGCTG” gave a binding signal (GST-Ap-NF-kB RHD) of 6.53 z-score, a binding signal [1] of 7.08 z-score and a binding signal (GST-Co-NF-kB) of 2.59 z-score. The binding signal (GST-Dm-Relish) was 9.52 z-score, the binding signal (GST-Aq-NF-kB) was 6.77 z-score and the binding signal (GST-Hu-p50) was 6.62 z-score.

“CCGATTAACATCAAACCTTCCCCTGATGTTAATCGGGTCTTGATTCGCTTGACGCTGCTG” gave a binding signal (GST-Ap-NF-kB RHD) of 4.68 z-score, a binding signal [1] of 5.62 z-score and a binding signal (GST-Co-NF-kB) of 6.54 z-score. For the same sequence, the binding signal (GST-Dm-Relish) was 3.12 z-score, the binding signal (GST-Aq-NF-kB) was 4.92 z-score and the binding signal (GST-Hu-p50) was 4.13 z-score.

Work on “CCGATTAACATCAAAACACCCCTTGATGTTAATCGGGTCTTGATTCGCTTGACGCTGCTG” yielded a binding signal (GST-Ap-NF-kB RHD) of 3.63 z-score, a binding signal [1] of 2.54 z-score and a binding signal (GST-Co-NF-kB) of 2 z-score. It also gave a binding signal (GST-Dm-Relish) of 4.19 z-score, a binding signal (GST-Aq-NF-kB) of 4.03 z-score and a binding signal (GST-Hu-p50) of 4.32 z-score.

“CCGATTAACATCAAAGAGCCCCCTGATGTTAATCGGGTCTTGATTCGCTTGACGCTGCTG” showed a binding signal (GST-Ap-NF-kB RHD) of 4.73 z-score, a binding signal [1] of 4.16 z-score and a binding signal (GST-Co-NF-kB) of 1.68 z-score. The binding signal (GST-Dm-Relish) was 3.94 z-score, the binding signal (GST-Aq-NF-kB) was 5.01 z-score and the binding signal (GST-Hu-p50) was 4.43 z-score.

Work on “CCGATTAACATCAAAATAGCCCCTGATGTTAATCGGGTCTTGATTCGCTTGACGCTGCTG” yielded a binding signal (GST-Ap-NF-kB RHD) of 5.32 z-score, a binding signal [1] of 5.99 z-score and a binding signal (GST-Co-NF-kB) of 1.88 z-score. It also gave a binding signal (GST-Dm-Relish) of 4.12 z-score, a binding signal (GST-Aq-NF-kB) of 5.87 z-score and a binding signal (GST-Hu-p50) of 5.38 z-score.

“CCGATTAACATCAGGGATGCCCCTGATGTTAATCGGGTCTTGATTCGCTTGACGCTGCTG” gave a binding signal (GST-Ap-NF-kB RHD) of 6.96 z-score, a binding signal [1] of 8.09 z-score and a binding signal (GST-Co-NF-kB) of 1.84 z-score. For the same sequence, the binding signal (GST-Dm-Relish) was 9.08 z-score, the binding signal (GST-Aq-NF-kB) was 8.39 z-score and the binding signal (GST-Hu-p50) was 5.89 z-score.

Sequence “CCGATTAACATCAGGGGGTGGAATGATGTTAATCGGGTCTTGATTCGCTTGACGCTGCTG” has a binding signal (GST-Ap-NF-kB RHD) of 3.47 z-score, a binding signal [1] of 3.19 z-score and a binding signal (GST-Co-NF-kB) of 4.5 z-score. It also gave a binding signal (GST-Dm-Relish) of 2.66 z-score, a binding signal (GST-Aq-NF-kB) of 3.65 z-score and a binding signal (GST-Hu-p50) of 4.42 z-score.

For “CCGATTAACATCAGGGACTTTAATGATGTTAATCGGGTCTTGATTCGCTTGACGCTGCTG”, the binding signal (GST-Ap-NF-kB RHD) was 4.47 z-score, the binding signal [1] was 5.92 z-score and the binding signal (GST-Co-NF-kB) was 1.03 z-score. For the same sequence, the binding signal (GST-Dm-Relish) was 5.04 z-score, the binding signal (GST-Aq-NF-kB) was 5.12 z-score and the binding signal (GST-Hu-p50) was 5.02 z-score.
